# The sample as a whole holds a higher share of the strongest signals than the screen did.
# Experiments:
# Experiment in all cases: glycan array binding signal (z-score within array); higher = stronger binding
# Conditions in all cases: glycan notation: IUPAC condensed, linker removed
# [1] = target: Fuc(a1-2)Gal(b1-3)GlcNAc(b1-2)Man(a1-3)[Fuc(a1-2)Gal(b1-3)GlcNAc(b1-2)Man(a1-6)]Man(b1-4)GlcNAc(b1-4)GlcNAc
# How it was run: (§1)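 The binding signal is a Z-score computed within each array and averaged over linkers. Arrays of the same protein sequence at different concentrations or buffers were also averaged together. Data originate from 3228 arrays in the Consortium for Functional Glycomics database, kept only where the protein sequence was available.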
# [2] = target: Fuc(a1-2)Gal(b1-3)GlcNAc(b1-3)[Gal(b1-4)[Fuc(a1-3)]GlcNAc(b1-6)]Gal(b1-4)Glc
# How it was run: as §1
# [3] = target: Fuc(a1-2)Gal(b1-3)[Fuc(a1-4)]GlcNAc(b1-2)Man(a1-3)[Fuc(a1-2)Gal(b1-3)[Fuc(a1-4)]GlcNAc(b1-2)Man(a1-6)]Man(b1-4)GlcNAc(b1-4)GlcNAc
# How it was run: as §1
# [4] = target: Fuc(a1-2)Gal(b1-4)GlcNAc
# How it was run: as §1
# [5] = target: Fuc(a1-2)Gal6S(b1-4)Glc
# How it was run: as §1
# [6] = target: Fuc(a1-2)[Gal(a1-3)]Gal
# How it was run: as §1
# [7] = target: Fuc(a1-2)[Gal(a1-3)]Gal(b1-4)[Fuc(a1-3)]Glc
# How it was run: as §1
# [8] = target: Fuc(a1-2)[GalNAc(a1-3)]Gal(b1-3)GalNAc(a1-3)[Fuc(a1-2)]Gal(b1-4)GlcNAc
# How it was run: as §1
# [9] = target: Fuc(a1-2)[GalNAc(a1-3)]Gal(b1-3)GalNAc(b1-3)Gal(a1-4)Gal(b1-4)Glc
# How it was run: as §1
# [10] = target: Fuc(a1-2)[GalNAc(a1-3)]Gal(b1-4)Glc
# How it was run: as §1
# [11] = target: Fuc(a1-2)[GalNAc(a1-3)]Gal(b1-4)GlcNAc(b1-2)Man(a1-3)[Fuc(a1-2)[GalNAc(a1-3)]Gal(b1-4)GlcNAc(b1-2)Man(a1-6)]Man(b1-4)GlcNAc(b1-4)GlcNAc
# How it was run: as §1
# [12] = target: Fuc(a1-2)[GalNAc(a1-3)]Gal(b1-4)GlcNAc(b1-3)Gal(b1-4)GlcNAc(b1-3)Gal(b1-4)GlcNAc
# How it was run: as §1
# [13] = target: Fuc(a1-2)[GalNAc(a1-3)]Gal(b1-4)GlcNAc(b1-3)[Fuc(a1-2)[GalNAc(a1-3)]Gal(b1-4)GlcNAc(b1-6)]GalNAc
# How it was run: as §1
# [14] = target: Fuc(a1-2)[GalNAc(a1-4)]Gal(b1-4)GlcNAc
# How it was run: as §1
# [15] = target: Fuc(a1-3)[Gal(b1-4)]GlcNAc(b1-4)Gal(b1-4)[Fuc(a1-3)]GlcNAc(b1-4)Gal(b1-4)[Fuc(a1-3)]GlcNAc
# How it was run: as §1
# [16] = target: Gal(a1-4)GlcNAc
# How it was run: as §1
# [17] = target: Gal(b1-2)Gal
# How it was run: as §1
# [18] = target: Gal(b1-3)GalNAc
# How it was run: as §1
# [19] = target: Gal(b1-3)GlcNAc(b1-2)[Gal(b1-3)GlcNAc(b1-6)]Man(a1-6)[Gal(b1-3)GlcNAc(b1-2)Man(a1-3)]Man(b1-4)GlcNAc(b1-4)GlcNAc
# How it was run: as §1
# [20] = target: Gal(b1-3)GlcNAc(b1-6)GalNAc
# How it was run: as §1
# [21] = target: Gal(b1-3)[Neu5Ac(a2-6)]GalNAc
# How it was run: as §1
# [22] = target: Gal(b1-4)Glc
# How it was run: as §1
# [23] = target: Gal(b1-4)GlcNAc(b1-2)Man(a1-3)[Gal(b1-4)GlcNAc(b1-2)Man(a1-6)]Man(b1-4)GlcNAc(b1-4)GlcNAc
# How it was run: as §1
# [24] = target: Gal(b1-4)GlcNAc(b1-2)Man(a1-3)[GlcNAc(b1-4)][Gal(b1-4)GlcNAc(b1-2)Man(a1-6)]Man(b1-4)GlcNAc(b1-4)GlcNAc
# How it was run: as §1
# [25] = target: Gal(b1-4)GlcNAc(b1-2)Man(a1-6)[GlcNAc(b1-2)Man(a1-3)]Man(b1-4)GlcNAc(b1-4)GlcNAc
# How it was run: as §1
# [26] = target: Gal(b1-4)GlcNAc(b1-3)[Gal(b1-4)GlcNAc(b1-6)]Gal(b1-4)GlcNAc
# How it was run: as §1
# [27] = target: Gal3S(b1-4)GlcNAc
# How it was run: as §1
# [28] = target: Gal4S(b1-4)GlcNAc
# How it was run: as §1
# [29] = target: GalNAc(a1-3)Gal
# How it was run: as §1
# [30] = target: GalNAc(a1-3)GalNAc
# How it was run: as §1
binder,measurement,setting,value
"HPAIIITrx (Helix pomatia), Q1KM18 (protein) MLFVTIISLGLLAIVHGQCALKTIAFSAAIDREQTFDANQVVIYDIVITNHGNAYDNSTGLFTAPVDGMYSFQLNLLTIKEKEGWLELVHNGQLKVSVYAKQDSTYDSSSNSVIIKMKEGDRVNVRAHKKSGLFGRDDELYNTFSGHFLSGL",glycan array binding signal (z-score),[1],3.03
same,glycan array binding signal (z-score),[2],-0.143
same,glycan array binding signal (z-score),[3],3.07
same,glycan array binding signal (z-score),[4],-0.3
same,glycan array binding signal (z-score),[5],-0.211
same,glycan array binding signal (z-score),[6],-0.256
same,glycan array binding signal (z-score),[7],-0.413
same,glycan array binding signal (z-score),[8],4.37
same,glycan array binding signal (z-score),[9],3.47
same,glycan array binding signal (z-score),[10],2.02
same,glycan array binding signal (z-score),[11],6.33
same,glycan array binding signal (z-score),[12],2.94
same,glycan array binding signal (z-score),[13],3.2
same,glycan array binding signal (z-score),[14],3.52
same,glycan array binding signal (z-score),[15],-0.564
same,glycan array binding signal (z-score),[16],-0.387
same,glycan array binding signal (z-score),[17],0.163
same,glycan array binding signal (z-score),[18],-0.149
same,glycan array binding signal (z-score),[19],-0.132
same,glycan array binding signal (z-score),[20],-0.368
same,glycan array binding signal (z-score),[21],-0.314
same,glycan array binding signal (z-score),[22],-0.056
same,glycan array binding signal (z-score),[23],-0.38
same,glycan array binding signal (z-score),[24],-0.402
same,glycan array binding signal (z-score),[25],-0.301
same,glycan array binding signal (z-score),[26],-0.21
same,glycan array binding signal (z-score),[27],-0.024
same,glycan array binding signal (z-score),[28],-0.358
same,glycan array binding signal (z-score),[29],2.5
same,glycan array binding signal (z-score),[30],3.35

# Reference: the supplement of paper PMC8728848
